PubChem BioAssay AID720540 (National Center for Advancing Translational Sciences (NCATS), 2013)
About 460 (35%) of roughly 1,300 compounds were called active. About 39% were inconclusive and are not listed. This is one part of the list. A number with no mark means an inactive call. Calls come from the whole dose curve; as a rule, active = well fitted inhibition curve with a large enough effect; inconclusive = small, poorly fitted or top-dose-only effect; inactive = flat fitted curve, though single readings scatter.

What follows are compounds tested against Protein phosphatase EYA2 (Homo sapiens) (UniProt O00167) (assay: qHTS for Inhibitors of the Phosphatase Activity of Eya2: Confirmatory Assay for Cherry-picked Compounds). Conditions: purified EYA2 phosphatase activity, qHTS confirmation; series mostly up to 46.1 µM; activity change, negative = inhibition: at the top concentration.
Chain of Protein phosphatase EYA2 (Homo sapiens) (O00167 whole entry, looked up, the tested form may be a part): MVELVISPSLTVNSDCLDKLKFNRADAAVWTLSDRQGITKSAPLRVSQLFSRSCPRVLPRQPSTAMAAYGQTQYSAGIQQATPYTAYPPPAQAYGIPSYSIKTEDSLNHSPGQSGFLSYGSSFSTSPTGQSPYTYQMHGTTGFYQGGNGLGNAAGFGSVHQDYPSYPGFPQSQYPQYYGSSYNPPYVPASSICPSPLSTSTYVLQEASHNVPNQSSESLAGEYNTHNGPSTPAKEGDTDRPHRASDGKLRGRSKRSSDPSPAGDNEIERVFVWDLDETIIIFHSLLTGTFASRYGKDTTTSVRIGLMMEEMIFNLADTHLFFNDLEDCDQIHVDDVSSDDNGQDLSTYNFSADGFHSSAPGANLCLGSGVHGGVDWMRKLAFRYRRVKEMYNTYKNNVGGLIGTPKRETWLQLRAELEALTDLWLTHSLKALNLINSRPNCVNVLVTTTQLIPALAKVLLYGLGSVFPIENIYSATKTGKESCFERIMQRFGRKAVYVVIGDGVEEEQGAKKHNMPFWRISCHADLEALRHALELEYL
Description: The Eya protein family is an essential co-activator of the Six1 transcription factor. Six1 is a developmental gene that is abnormally re-expressed in a large percentage of breast cancers. This over-expression plays a causal role in the initiation and metastatic development of breast cancers. The Eya family of protein is also found to contain a unique HAD phosphatase domain with protein tyrosine phosphatase activity which can potentially play a role in Six1-mediated breast tumorigenesis. Recently, Eya2 is found to dephosphorylate the histone variant H2AX and direct cells towards DNA repair instead of apoptosis in the event of DNA damage.
A 1536 well format, fluorescence based qHTS assay was developed and used to target the phosphatase activity of Eya2 (AID 488837). Inhibitors found against Eya2 could serve as potential therapeutic tools to inhibit Six1-mediated breast tumorigenesis and to increase the efficiency of radiation and certain chemo therapy. This assay assessed the activity of the primary screen cherry-picked compounds against Eya2. Inhibition is the desired outcome for this assay.
NIH Chemical Genomics Center [NCGC]
NIH Molecular Libraries Probe Centers Network [MLPCN]
Assay Submitter (PI): Rui Zhao, University of Colorado Denver
Eya2 enzyme and 3-O-methyl-fluorescein phosphate (OMFP) substrate working solutions were reconstituted in the buffer reagent consist of 50 mM HEPES pH 7.5, 50 mM NaCl, […], 0.05% BSA and 1 mM DTT. One and a half microliter of 0.2 uM Eya2 working solution was dispensed in a 1536 well Greiner plate (black, medium bind). Twenty-three nanoliter of test compounds and control compound EGTA was transferred to the assay plate using the Kalypsys robotic system equipped with a 1536 pin head. The plate was incubated at room temperature for 10 minutes. One and a half microliter of the 50 uM the OMFP substrate was then dispensed to the assay plate and incubated at room temperature for additional 10 min. The fluorescence signal was read using the PerkinElmer ViewLux plate reader using a 485 nm excitation and 525 nm emission filters. The data was normalized to the positive control for maximum inhibition and DMSO treated wells as negative control.
Note: nearly all actives have a fitted effect of over 65% in size.
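Throughout, for activity change, negative = inhibition: 0% = DMSO wells and -100% = EGTA control giving full inhibition.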

SMILES	Potency	activity change, negative = inhibition
Oc1c(C(c2ccc(Cl)cc2)N2CCCC2)cc(Cl)c2cccnc12 (stereo unspecified)	6.75 µM (active)	–
Cc1cnc2c(C)cccc2c1/C=C/c1ccc(N(C)C)cc1	6.01 µM (active)	–
O=C(Nc1ccc(F)cc1)c1nc[nH]c1C(=O)O	15.1 µM (active)	–
COc1ccc(Nc2cc3n(c(=O)n2)CCc2cc(OC)c(OC)cc2-3)c(C)c1	15.1 µM (active)	–
CCn1c2ccccc2c2cc(NC(=O)COC(=O)c3ccc(NC(=O)CC#N)cc3)ccc21	–	-9.27%
CC(C)(C)NC(=O)c1cccc(NC(=O)c2ccc(NC(=O)c3ccco3)cc2)c1	–	-21%
CCCc1cc(=O)[nH]c(SCC(=O)Nc2ccc(C)cc2)n1	–	-8.55%
CN(C)c1ccc(/C=C/C=C2/C=Cc3ccccc32)cc1	4.26 µM (active)	–
CCN1CCN(c2ncnc3scc(-c4ccc(C)cc4)c23)CC1	–	-19%
O=C(CC(=O)c1c(F)cccc1Cl)c1ccccc1O	–	-12.4%
N=C1/C(=C/c2ccc(-c3cccc(C(=O)O)c3)o2)C(=O)N=C2SC=C(c3ccccc3)N12	–	-20.3%
NC(=O)c1c(NC(=O)c2ccc(N3C(=O)CCC3=O)cc2)sc2c1CCCC2	1.51 µM (active)	–
CCOc1ccc(Br)cc1S(=O)(=O)NC1CC(C)(C)NC(C)(C)C1	–	-5.16%
CC(C)Nc1nnc(SCC(=O)Nc2ccc3c(c2)C(=O)c2ccccc2C3=O)s1	6.75 µM (active)	–
Cn1c(=O)c(N)c2c3c(c(Br)ccc31)C(=O)c1ccccc1-2	6.01 µM (active)	–
O=C1NC(=O)/C(=C\c2ccccc2OCc2cccc([N+](=O)[O-])c2)N1	–	-27.6%
CCNc1ccc2noc3c2c1C(=O)c1ccccc1-3	6.75 µM (active)	–
COCCN(Cc1cc2cc3c(cc2nc1Cl)OCO3)C(=O)Nc1ccc(OC)cc1	–	-8.91%
CC(SC1=NCCS1)C(=O)Nc1nnc(-c2ccc(Br)cc2)s1 (stereo unspecified)	6.01 µM (active)	–
O=C(N[C@@H]1CC[C@H](CCn2cc(-c3ccccn3)nn2)O[C@@H]1CO)c1ccncc1	19 µM (active)	–
CC1=CC(=O)Nc2ncccc2O1	19 µM (active)	–
COc1ccc(N(CC(=O)Nc2cccc(C(C)=O)c2)S(=O)(=O)c2ccc(NC(C)=O)cc2)cc1	–	-23.4%
CC1CCC(=NNc2ccc(C(F)(F)F)cc2[N+](=O)[O-])CC1 (stereo unspecified)	7.57 µM (active)	–
CC1(C)CC(=O)c2c(oc3ccc(NS(=O)(=O)c4cccc5cccnc45)cc23)C1	–	-15.7%

SMILES	Potency	activity change, negative = inhibition
O=C(C1=C[C@H](c2ccccc2)C[C@H](OCc2ccc(CO)cc2)O1)N1CCN(Cc2ccccc2)CC1	–	-21.5%
COc1ccc(Oc2nc(-c3ccccn3)ncc2OC)cc1	19 µM (active)	–
Cn1c(N)c(C(=O)CSc2nnc(NC3CCCCC3)s2)c(=O)n(C)c1=O	–	-28.7%
CNc1cccc2c1C(=O)c1ccccc1C2=O	1.69 µM (active)	–
CCOC(=O)/C(C#N)=C/c1ccc(OC(=O)c2ccccn2)cc1	8.49 µM (active)	–
O=C(C1=C(O)C(=O)N(c2nc3ccc(Cl)cc3s2)C1c1ccco1)c1ccco1 (stereo unspecified)	16.9 µM (active)	–
Nc1nc2c(c(=O)[nH]1)C(c1ccccc1)C1=C(N2)c2ccccc2C1=O (stereo unspecified)	1.69 µM (active)	–
O=C(Nc1ccccc1)C(Cl)C(=O)c1ccccc1 (stereo unspecified)	–	-13.8%
CN(C)c1ccc(/C=C2\C=Cc3ccccc32)cc1N	15.1 µM (active)	–
Clc1ccc(-c2ccc(CNCc3ccccn3)o2)cc1	15.1 µM (active)	–
O=C(/C=C/c1ccccc1)Oc1ccc(C(=S)N2CCOCC2)cc1	1.51 µM (active)	–
O=C(Nc1nc(-c2ccco2)c(-c2ccco2)s1)C1CC(=O)N(c2ccc3c(c2)OCCO3)C1 (stereo unspecified)	19 µM (active)	–
CN(C)c1ccc(/C=C2\C=Cc3ccccc32)cc1	6.01 µM (active)	–
CC(C)C(=O)NC(c1ccc(Cl)cc1Cl)c1ccc2cccnc2c1O (stereo unspecified)	5.36 µM (active)	–
Cc1cc(C(=O)c2ccccc2)cc(C)c1O	1.9 µM (active)	–
O=C(C[n+]1ccccc1)c1ccc(O)c(O)c1	–	-16.6%
CCC(=O)N1c2ccc(S(=O)(=O)N3CCN(c4ccc([N+](=O)[O-])cc4)CC3)cc2CC1C (stereo unspecified)	–	-21.1%
COc1ccccc1NC(=O)CCCCCN1C(=O)c2cccc3cccc(c23)C1=O	–	-15.8%
CC(C(=O)O)N1C(=O)/C(=C/C=C/c2ccco2)SC1=S (stereo unspecified)	3.79 µM (active)	–
C[C@H](CCC(=O)NCC(=O)O)[C@H]1CC[C@H]2[C@@H]3[C@H](O)C[C@@H]4C[C@H](O)CC[C@]4(C)[C@H]3C[C@H](O)[C@]12C	–	-6.72%
CN(C)c1ccc(/C=C2\C=Cc3cc(N)ccc32)cc1	8.49 µM (active)	–
Nn1c(SCC(=O)Nc2ccc3c(c2)OCCO3)nnc1-c1ccccn1	21.3 µM (active)	–
Cc1cc2nc(/N=C(\N)NC(=O)N3c4ccccc4Sc4ccccc43)nc(C)c2cc1C	–	-24.6%
CN(C)S(=O)(=O)n1cnc2ccccc21	–	-1.26%

SMILES	Potency	activity change, negative = inhibition
COc1ccc(NC(=O)/C(C#N)=C/c2ccc(-c3ccc(Cl)c(C(=O)O)c3)o2)cc1	19 µM (active)	–
CC(=O)c1ccc(NS(=O)(=O)c2cccc(C(=O)Nc3ccccc3C(=O)O)c2)cc1	15.1 µM (active)	–
COC(=O)c1ccc(CSc2ccc3nnc(-c4ccccn4)n3n2)o1	16.9 µM (active)	–
COC(=O)c1ccccc1NC1=C/C(=N\S(=O)(=O)c2cccs2)c2ccccc2C1=O	1.69 µM (active)	–
O=C(c1cccs1)N1CCC(c2nc3c(nnn3Cc3cccc(Cl)c3)c(=O)[nH]2)CC1	10.7 µM (active)	–
O=C(NC1CCCCC1)N1CCN(C2CCCCC2)CC1	–	2.04%
CN(C)c1ccc(/C=C2\C=Cc3ccccc32)c(Cl)c1	6.75 µM (active)	–
CC12CC3(C)CC(C)(C1)CC(C(=O)NC(=S)N1CCOCC1)(C2)C3	–	-20%
CSc1nc(NCCOCCO)c2sc3nc(-c4ccco4)c4c(c3c2n1)CCC4	7.57 µM (active)	–
O=S(=O)(Nc1cccc(-c2cn3cccnc3n2)c1)c1ccc(F)cc1	13.5 µM (active)	–
CC1Cc2ccccc2N1NC(=O)c1ccc(Cl)c(S(N)(=O)=O)c1 (stereo unspecified)	–	-5.79%
Cc1cccn2c(=O)c3cc(S(=O)(=O)c4ccc(F)cc4)c(=N)n(Cc4ccco4)c3nc12	–	-12.7%
O=C(O)c1ccccc1-c1ccccc1C(=O)Nc1ccc2c(c1)[nH]c(=O)c1ccccc12	7.57 µM (active)	–
O=S(=O)(Nc1nccs1)c1ccc(NCc2cc(Br)cc(Br)c2O)cc1	1.07 µM (active)	–
CC(C)CCNC(=O)c1onc(CSc2ccncc2)c1C(=O)NCCC(C)C	–	-9.87%
COc1ccccc1CNC(=O)CSc1ccc(-c2ccccn2)nn1	12 µM (active)	–
O=C(Cn1c(C(=O)N2CCc3ccccc3C2)cc2sccc21)c1ccccc1	–	-25.1%
CCCNC(=O)C1(C)CCN(Cc2cccc(OC(=O)c3ccccc3)c2)C1 (stereo unspecified)	–	-16.6%
O=c1cc2c(=O)oc3cc(O)c(O)oc3c2c(O)c1O	1.2 µM (active)	–
CCc1ccc2oc(-c3ccc(OC)cc3)cc(=Nc3c(C)n(C)n(-c4ccccc4)c3=O)c2c1	16.9 µM (active)	–
COc1ccc(C(=O)Nc2ccc3c(c2)CCCN3C(=O)c2cccs2)c(OC)c1	8.49 µM (active)	–
O=C(Cc1ccc(F)cc1)Oc1ccc(C(=S)N2CCCC2)cc1	15.1 µM (active)	–
CN(C)CCNc1ccc2nnn3c4ccc(O)cc4c(=O)c1c23	1.69 µM (active)	–
CC(Oc1ccc(F)cc1)C(=O)Nc1cc(S(=O)(=O)N2CCCCC2)ccc1N1CCN(C)CC1 (stereo unspecified)	–	-25.7%

SMILES	Potency	activity change, negative = inhibition
Cc1cc(C)n2nc(SCCOc3ccccc3F)nc2n1	15.1 µM (active)	–
CCN(CC)c1ccc(/C=C2\CCC(/C=C(\C#N)C(=O)Nc3ccccc3F)=C2N2CCOCC2)cc1	3.01 µM (active)	–
COc1ccc(OC)c(Nc2nc(-c3sc(N)nc3C)cs2)c1	8.49 µM (active)	–
CN(C)c1ccc(NC(=O)CC(NCc2ccccn2)C(=O)O)cc1 (stereo unspecified)	0.849 µM (active)	–
Cc1cccc(C#Cc2ccccc2)n1	–	10.3%
Cc1ccc(-n2[nH]c(C)c(C=Nc3ccc(S(=O)(=O)Nc4nccs4)cc3)c2=O)cc1C	8.49 µM (active)	–
N#C/C(=C\c1ccc(OC(=O)c2ccccn2)cc1)C(N)=O	16.9 µM (active)	–
O=C(CSc1nnc(CNC(=O)c2ccccc2)o1)Nc1nccs1	–	-23.7%
N#Cc1ccc(C(=O)N2CCC3CC2c2cc(-c4ccccc4)ccc23)cc1 (stereo unspecified)	–	-24.4%
COc1ccc(Cc2nc3c4c(ncn3n2)Oc2ccc3ccccc3c2C4c2ccc(OC)c(OC)c2)cc1 (stereo unspecified)	–	-18.2%
O=S(=O)(c1ccc(Cl)s1)N1CCc2ccccc2C1	–	43.7%
O=c1c2ccccc2c(C=Nc2cccc(S(=O)(=O)NC3=NCCCCC3)c2)c(O)n1Cc1ccccc1	–	-13.3%
OC(c1ccc(Cl)cc1)c1nccc2ccccc12 (stereo unspecified)	–	-9.24%
CN(C)c1ccc(C=C2C=Cc3ccccc32)cc1	3.79 µM (active)	–
c1ccc(CSc2ccc3nnc(-c4ccccn4)n3n2)cc1	19 µM (active)	–
CCC(=O)c1cn(CC(=O)Nc2c(C)cccc2C)c2ccccc12	–	-9.78%
Cc1cc(NS(=O)(=O)c2ccc(NC(=O)c3cc4c(=O)n5ccccc5nc4s3)cc2)nc(C)n1	8.49 µM (active)	–
O=C(NN1C(=O)/C(=C/C=C/c2ccco2)SC1=S)c1ccncc1	6.01 µM (active)	–
CCN(Cc1cccc(S(=O)(=O)O)c1)c1ccc(C(=C2C=CC(=[N+](CC)Cc3cccc(S(=O)(=O)O)c3)C=C2)c2ccc(O)cc2S(=O)(=O)O)cc1	6.01 µM (active)	–
CN(CCCc1cnc[nH]1)C(=S)NCCCN(Cc1ccc(Cl)cc1)c1ccc(Br)cn1	19 µM (active)	–
CN(C)c1ccc(Sc2ccc3nc(N)nc(N)c3c2)cc1	6.75 µM (active)	–
O=S(=O)(Nc1cccc(-c2cn3cccnc3n2)c1)c1ccccc1	4.78 µM (active)	–
O=C(CCS(=O)(=O)c1ccc(Br)cc1)N1CCCCCC1	–	-25.4%
O=c1nc2c(O)cccn2c2c1c(=O)[nH]c1ccccc12	4.26 µM (active)	–
